High-throughput results as filed in PubChem BioAssay.
Only some compounds are listed: those with a hit (about 2.2% of all), similar ones and a draw of the others.
CRFBP-R2 agonist: CRF-BP/CRF-R2 complex agonism; HEK293 CRF-R2/CRF-BP, calcium dye fluorescence (FLIPR); percent of saturating CRF peptide response; activation, % at 13.2 µM; actives 0.46% (n = 350,000);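 active means activation of at least 50%, plus an integration ratio under a set limit after plate pattern correction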
Myeloid diff 2: promotes myeloid progenitor differentiation. calls only at 10 µM. actives 1% (n = 360,000). ER-HoxA9 myeloid progenitors, lysozyme-GFP differentiation, flow cytometry;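 active means normalized GFP-positive differentiation at or above the plate's own cutoff, the solvent-only control mean plus 3 SD; inconclusive means no clear call, values can overlap the other calls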;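 further: cells exposed to compound for four days before flow analysis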
RTF Ca sens act: cardiac RTF calcium sensitization. P19429+P45379. IANBD-labeled TnC RTF fluorescence at EC20 calcium; 0% EC20 calcium, 100% full calcium. activation, % at 7.2 µM. actives 0.24% (n = 340,000);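 active means activation above the mean over all tested compounds plus 3 SD, cut at about 30% in these data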;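 further: rise in fluorescence read as greater calcium sensitivity of cardiac thin filaments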
RTF Ca sens inh: cardiac RTF calcium desensitization; inhibition, % at 7.15 µM; IANBD-labeled cardiac RTF, Ca2+ fluorescence; actives 0.12% (n = 340,000); AID 493244; P19429+P45379;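 active means inhibition above the mean inhibition of all tested compounds plus 3 SD, cut at about 17% in these data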;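 further: assay run at fixed EC70 calcium of 1.6 mM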
CRFBP-R2 block: antagonists of CRF-binding protein/CRF-R2 receptor complex; HEK293 CRF-R2/CRF-BP, CRF-induced calcium fluorescence; inhibition, % at 11.8 µM; actives 0.59% (n = 350,000); AID 588475;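 active means inhibition of the ligand-induced calcium signal above about 50% at the single tested concentration, limit read from the data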
Large screens that a line does not name were inactive; ! = not confirmed by another sample.

O=C(NC(=O)c1c(Cl)cccc1Cl)Nc1ccc(Oc2cccnc2)nc1	none (no result: RTF Ca sens act, RTF Ca sens inh)
O=C(NCc1cn2ccccc2n1)C1CCC(=O)N(Cc2ccccc2F)C1 (stereo not drawn)	CRFBP-R2 block 61
Cc1cccc(-n2nnc3c(=O)n(Cc4ccccn4)cnc32)c1	none
Cc1ccc(C(=O)NNC(=O)CSc2nnc3c(n2)[nH]c2ccc(F)cc23)cc1	none
O=C(COC(=O)c1cc(S(=O)(=O)N2CCOCC2)ccc1F)c1ccc[nH]1	none
CSc1ccc(CN2CCC(C)(Oc3ccc(-n4ccnc4)cc3)C2)cc1 (stereo not drawn)	none (no result: CRFBP-R2 agonist, RTF Ca sens act, RTF Ca sens inh, CRFBP-R2 block)
CC(C)Cn1c(=O)c2ccccc2n2c(CCC(=O)O)nnc12	none
O=C(NCCN1CCCCC1)c1ccc(F)cc1Cl	none
CSC1=NSC2=NC(=O)/C(=C/c3coc4ccccc4c3=O)C(=N)N12	CRFBP-R2 agonist 313, RTF Ca sens act 287
CCN1CCN(CCNC(=O)c2ccc(/C=C3/Sc4ccccc4N(Cc4ccccc4C)C3=O)cc2)CC1	Myeloid diff 2 active
CCCC(=O)NC1=C(Cl)C(=O)c2ccccc2C1=O	Myeloid diff 2 inconclusive
CN(C)NC(=S)Nc1ccc2nc(-c3ccccn3)c(-c3ccccn3)nc2c1	CRFBP-R2 agonist 59.0
COc1ccc(OCC(=O)N2CCN(c3nnc(-c4ccc(C)cc4)c4ccccc34)CC2)cc1	none
CN1CCS/C1=C/C=C1\SC(=S)N(CC(=O)O)C1=O	CRFBP-R2 agonist 149.0, RTF Ca sens act 248.8
Cc1ccc(S(=O)(=O)Nc2c(C)nn(C)c2C)c(C)c1	none
O=C(CNc1ccccc1)N/N=C/c1ccc([N+](=O)[O-])o1	CRFBP-R2 block 85.4
CC(C)(C)NC(=O)C(c1ccc(O)cc1)N(Cc1ccc2c(c1)OCO2)C(=O)CCl (stereo not drawn)	CRFBP-R2 block 80 (no result: RTF Ca sens act, RTF Ca sens inh)
NC(=O)c1ccc[n+](CC(=O)c2ccc(Br)cc2)c1	none
O=C1NC(=S)S/C1=C\c1cc(Cl)cc(Cl)c1O	CRFBP-R2 agonist 83.2
CCNc1ccc(Br)cc(C(=O)/C=C/c2ccc(Cl)cc2)c1=O	none
CC(=O)c1cccc(S(=O)(=O)N2CCCC(c3nc4c(nnn4Cc4cccc(Cl)c4)c(=O)[nH]3)C2)c1 (stereo not drawn)	none
CC1CCN(S(=O)(=O)c2ccc(NC(=O)CN3CCCC3)cc2)CC1	none
COc1ccc(-c2csc(NC(=O)CN3C(=O)C4CC=CCC4C3=O)n2)cc1OC (stereo not drawn)	CRFBP-R2 block 57
N#CCSc1ccccc1NC(=O)COc1ccc(-c2nnco2)cc1	Myeloid diff 2 active
CCOC(=O)C1=CN(Cc2cccc(-c3ccc(Cl)nc3)c2)S(=O)(=O)N(C)C1C (stereo not drawn)	none
CCOc1c(C)cc(-c2ncccc2O)cc1C	CRFBP-R2 block 52!
CCCCN1C(=O)/C(=C/C=C2\SCCN2C)SC1=S	CRFBP-R2 agonist 80.7, RTF Ca sens act 115.0
CN(C)CCCNC(=O)C[C@H]1C[C@H](C(=O)N2CCOCC2)[C@@]2(C)c3[nH]c4ccc(Cl)cc4c3CCN2C1=O	CRFBP-R2 block 95
Cc1sc2nc(COC(=O)c3cccc(S(=O)(=O)N(C)c4ccccc4)c3)[nH]c(=O)c2c1C	Myeloid diff 2 active
CS(=O)(=O)NN1C(=O)c2ccccc2NC1c1c[nH]c2ccccc12 (stereo not drawn)	Myeloid diff 2 active
N/C(Cc1ccc([N+](=O)[O-])cc1)=N\OC(=O)c1ccc(Br)cc1	CRFBP-R2 block 62.2
Cc1ccsc1/C=C1\Oc2cc(O)ccc2C1=O	CRFBP-R2 agonist 72.4 (no result: RTF Ca sens act, RTF Ca sens inh)
N/C(=N\OC(=O)COc1ccc([N+](=O)[O-])cc1)c1ccncc1	none
COc1cc2c(cc1OC)C1Cc3ccc(OC)c(OC)c3CN1CC2 (stereo not drawn)	none
Cc1cccc(C(=O)NC(=S)NNC(=O)c2ccc(Cl)cc2)c1	CRFBP-R2 agonist 213
CCN1C(=O)CC2CCCC1C2 (stereo not drawn)	CRFBP-R2 block 75.0
COP(=O)(OC)c1nc(-c2ccc([N+](=O)[O-])cc2)oc1N1CCCCC1	CRFBP-R2 agonist 54
COc1ccc(/C=C2\CCC(C3CCCC3)C2=O)c(OC)c1OC (stereo not drawn)	Myeloid diff 2 inconclusive
CCc1cccc(NC(=O)Cn2ncn3c(cc4ccccc43)c2=O)c1	none
O=C(Nc1ccc2c(c1)OCCO2)c1cccc(Cl)c1Cl	RTF Ca sens act 39.0
Cc1ccc2nc(N/N=C\c3ccc([N+](=O)[O-])o3)nc(-c3ccccc3)c2c1	none
CCc1ccc(S(=O)(=O)/N=C2\C=C(Nc3cccc(C(=O)O)c3)C(=O)c3ccccc32)cc1	none (no result: Myeloid diff 2)
Cc1ccc(-c2csc3nnc(SCC(=O)N4CCN(Cc5ccccc5)CC4)n23)cc1	CRFBP-R2 block 66
CCN(CC)C(=O)[C@H]1C[C@H](CC(=O)NC/C=C(\C)CCC=C(C)C)C(=O)N2CCc3c([nH]c4ccc(Cl)cc34)[C@]12C	CRFBP-R2 block 75
COc1ccc(OC)c(C2C3CN(C(C)C)CC=C3C(C#N)=C(N)C2(C#N)C#N)c1 (stereo not drawn)	none
CCN(CC)C(C)C(=O)Nc1c2c(cc3c1CCC3)CCC2 (stereo not drawn)	Myeloid diff 2 active
COCCN(CCOC)Cc1c(O)ccc2c1O/C(=C\c1ccco1)C2=O	RTF Ca sens act 69
Cc1ccc(NC(=O)Cn2ncn3c(cc4ccccc43)c2=O)cc1F	CRFBP-R2 block 60
CCOc1ccc(-c2ccc(SCC(=O)NCC3CCCO3)nn2)cc1 (stereo not drawn)	none
Cc1ccc2c(c1)c1c3n2CCCN(Cc2ccccc2)C3CCC1 (stereo not drawn)	Myeloid diff 2 active
CCS(=O)(=O)N1CCC(C(=O)Nc2cc(C)ccc2O)CC1	none
COC(=O)c1ccc(COc2cc(C)ccc2C)o1	none
c1ccc(-n2ncc3c(NCc4ccco4)ncnc32)cc1	none
CC[n+]1c(/C=C/C=C/N(C(C)=O)c2ccccc2)sc2ccccc21	CRFBP-R2 agonist 157, Myeloid diff 2 active, RTF Ca sens act 421
CCN(CC(=O)NCc1ccc(F)cc1)CC(=O)Nc1ccccc1-c1ccccc1	Myeloid diff 2 active
O=C(N/N=C/c1ccc([N+](=O)[O-])o1)c1cc2c(ccc3ccccc32)o1	Myeloid diff 2 inconclusive
COc1ccc(N2CCN(C(=O)CCS(=O)(=O)c3ccc4c(c3)NC(=O)CO4)CC2)cc1	CRFBP-R2 block 56
O=C(Nc1cccnc1)c1ccc([N+](=O)[O-])o1	none (no result: Myeloid diff 2)
COc1cccc(CN2CCN(Cc3cc(OC)c(OC)cc3[N+](=O)[O-])CC2)c1	CRFBP-R2 block 64
Cc1cccc(C(=O)O[C@@H]2[C@H](Cc3ccccc3)NS(=O)(=O)[C@H]3C[C@@H]4C=C[C@]23O4)c1	none
CCOC(=O)c1c(C)[nH]c(C)c1C(=O)COC(=O)/C=C/c1ccc(Cl)cc1	CRFBP-R2 block 129
Cc1ccc2nc(SCC(=O)N3N=C(c4cccs4)CC3c3ccc(F)cc3)nc(=O)n2c1 (stereo not drawn)	none (no result: RTF Ca sens act, RTF Ca sens inh)
O=C(NC1CCN(Cc2ccccc2)CC1)C1CCN(S(=O)(=O)c2cccc3cccnc23)CC1	none
CCOC(=O)/C=c1\s/c(=C\c2c(OC)ccc3ccccc23)c(=O)n1CC(=O)NCC1CCCO1 (stereo not drawn)	Myeloid diff 2 active
CCOc1ccc(C(=O)Nc2cnn(Cc3ccc(Cl)c(Cl)c3)c2)cc1	CRFBP-R2 block 73
O=C(Nc1ccc2nc3ccccc3nc2c1)c1ccc(Br)cc1	none
Oc1oc(-c2ccco2)nc1C=Nc1cccc(Cl)c1	none
